Molecules are shown by their SMILES.

This note sets out measurements from PubChem BioAssay.

Test system in one assay: not listed separately
As to the kind of experiment: mitochondrial membrane potential change in A549 cells, profiling panel, cell-based, JC-1 fluorescence, basal, 24 h, 100 nL (AID 1138).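 Also: A549 lung adenocarcinoma cells under basal conditions with no added stimulus; test concentration not given here.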 The note with it: higher = more signal.
In turn, `COc1cc2c(cc1OC)CN(C(=O)[C@@H]1[C@H]3C(=O)O[C@H](c4ccccc4)[C@H](c4ccccc4)N3[C@H](c3ccccc3OCCO)[C@@]13C(=O)Nc1ccc(C#CC4(O)CCCCCC4)cc13)CC2` displayed a z-score of -0.825. `C[C@@H](OCc1ccccc1)C1NC(=O)[C@@]23C(=O)N[C@@H](Cc4ccccc4)C2[C@H](C)[C@@]2(C)O[C@H]2C3/C=C/C/C=C\CNC(=O)CNC1=O` (some centres not stated): the z-score was -0.777.

Turning to `COCCCNC(=O)[C@]1(CCC(=O)OC(C)(C)C)N=C(c2ccc(OCCCO)cc2)O[C@@H]1c1ccccc1`, the z-score amounted to 0.229.

`CN(C)C(=O)[C@@]1(Cc2ccccc2N=[N+]=[N-])COC(c2ccc(OCCCO)cc2)=N1` returned a z-score of 1.76. The same measure, in the same setting: with `CCCc1cccc(=O)o1` the figure was 0.352; with `CC(C)C[C@@H]1NC(=O)[C@H]2C[C@@H](C(=O)NCCCCCC[N+](C)(C)C)[C@@H](c3cccc(OCCO)c3)N2C1=O`, -0.525; with `[N-]=[N+]=Nc1ccccc1C[C@]1(C(=O)NCc2ccccc2)N=C(c2ccc(OCCCO)cc2)O[C@H]1c1ccccc1`, 0.482.

Compound `C[C@@H]1ON(c2ccc(C(=O)OC(C)(C)C)cc2)[C@H](c2ccc(Br)cc2)[C@H]1C(=O)N1C(=O)OC[C@H]1Cc1ccccc1` gave a z-score of 1.59.

The next assay deals with Lefty1. The experiment in a line: Lefty1 binders on small-molecule microarrays, primary screen, biochemical, small-molecule microarray, 635/667 nm fluorescence (AID 1139). The note with it: small-molecule microarray binding, fluorescence 635/667; higher = more signal.
`Cc1ccc(S[C@]2(C(=O)NCC(F)(F)F)CC(=O)N(Cc3ccccc3)[C@@H]2c2ccc(CO)cc2)cc1` yielded a composite z-score of -0.758. As for `O=C1O[C@@H](c2ccccc2)[C@@H](c2ccccc2)N2[C@@H](c3ccccc3OCCO)[C@]3(C(=O)Nc4ccccc43)[C@@H](C(=O)NC[C@H](O)c3ccccc3)[C@H]12`, the composite z-score is -0.373. Still for that read-out and setting: with `COc1ccc([Si](C)(C)[C@@H]2[C@@H](CC(=O)N3CCC[C@H]3CO)O[C@]3(C(=O)N(Cc4ccc(N5C(=O)c6cccc7cccc5c67)cc4)c4ccccc43)[C@H]2C)cc1` the figure was 1.2; with `O=C1NC(=O)C2C1C=CC(C(O)c1ccc(Br)cc1)N2Nc1ccccn1` (configuration not stated), -0.162.

`O=C1C2C=CC(C(O)c3cc(C(F)(F)F)cc(C(F)(F)F)c3)N(Nc3ccc([N+](=O)[O-])cc3)C2C(=O)N1c1ccccc1` (configuration not stated): the composite z-score was 0.953. Compound `O=C1O[C@@H](c2ccccc2)[C@@H](c2ccccc2)N2[C@@H](c3ccccc3OCCO)[C@]3(C(=O)Nc4ccc(C#CCCO)cc43)[C@@H](C(=O)Nc3nc4ccccc4s3)[C@H]12` yielded a composite z-score of 1.55. The same measure, in the same setting: then `COc1ccccc1CN1C(=O)c2ccccc2[C@](Cc2ccccc2I)(C(=O)NC(C)C)[C@@H]1c1ccc(CO)cc1`, with 0.773; and `COC(=O)C(CC#Cc1ccc2c(c1)[C@]1(C(=O)N2)[C@H](C(=O)O)[C@H]2C(=O)O[C@H](c3ccccc3)[C@H](c3ccccc3)N2[C@@H]1c1ccccc1OCCO)C(=O)OC`, with 0.976; and `CC(C)NC(=O)[C@@]1(C)c2ccccc2C(=O)N(C(C)C)[C@H]1c1ccc(CO)cc1`, with -1.05. As to `NCCCCCCNC(=O)[C@@H]1C[C@@H]2C(=O)N3CCC[C@H]3C(=O)N2[C@@H]1c1ccc(O)cc1`, the composite z-score turned out to be 1.25.

`CC(C)C(O)C1C=CC2C(=O)N(C)C(=O)C2N1Nc1ccccc1` (configuration not stated) returned a composite z-score of -0.241. Take `C=CC[C@]12N=C(c3ccc(OCCCO)cc3)O[C@H]1c1ccccc1N(C)C2=O`: the composite z-score stood at 0.501. Same read-out and setting: then `CC(C)(C)OC(=O)CC[C@]1(C(=O)O)N=C(c2ccc(OCCCO)cc2)O[C@H]1c1ccccc1CN=[N+]=[N-]`, with -0.482. Regarding `COc1ccc(NN2C(C(O)c3ccco3)C=CC3C(=O)N(C4CCCCC4)C(=O)C32)cc1` (configuration not stated), the composite z-score stood at 0.655.

In turn, `CCOC(=O)[C@H]1C/C=C/C[C@H](C(=O)OCC)C(=O)O[C@H]2[C@@H](OC)O[C@H](CO)[C@@H](OC(=O)CCc3ccccc3)[C@@H]2OC1=O` came in with a composite z-score of -0.172. `COCCOC(=O)N1C(=O)[C@@]2(c3cc(C#CCNC(N)=O)ccc31)[C@H](C(=O)N1CCCCCCC1)[C@H]1C(=O)O[C@H](c3ccccc3)[C@H](c3ccccc3)N1[C@@H]2c1ccc(O)cc1` returned a composite z-score of 0.742. Compound `O=C1c2ccccc2[C@](Cc2ccccc2I)(C(=O)NCc2ccccc2)[C@H](c2ccc(CO)cc2)N1C1CCCCC1` showed a composite z-score of 1.42.

For `C=CCOC(=O)[C@H]1[C@@H]2C(=O)O[C@@H](c3ccccc3)[C@@H](c3ccccc3)N2[C@@H](c2ccc(OCCOC(=O)[C@H]3C[C@H]4C(=O)N[C@@H](Cc5ccccc5)C(=O)N4[C@H]3c3ccc(O)cc3)cc2)[C@]12C(=O)Nc1ccc(I)cc12`, the composite z-score is 1.69. Still for that read-out and setting: then `COCCCNC(=O)[C@@]1(Sc2ccc(C)cc2)CC(=O)N(Cc2cc(C(F)(F)F)cc(C(F)(F)F)c2)[C@@H]1c1ccc(CO)cc1`, with 1.25.
